Reference: PubChem BioAssay (NCATS)
Inconclusive results are not listed. For some assays here: Potency and affinity values are given separately. Activity calls are given as the source filed them. Unless noted, no rule for the calls is given here.

Tests used:
[1] = Ebola virus entry assay, green fluorescence channel
[2] = Ebola virus entry assay, blue channel fluorescence
[3] = Ebola virus entry assay, green channel fluorescence
[4] = Ebola virus entry assay, reporter ratio channel; AC50: Channel type: primary unless noted; outcome: Channel type: primary unless noted
[5] = Ebola virus entry assay, blue channel (ratio component)
[6] = qHTS assay for measurement of the activity of small molecule inhibitors on Zika virus induced Caspase-3 activity in human astrocytoma cells (AID 1224859; active = well fitted inhibition curve with a large enough effect;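 also: plate controls were ZIKV-infected untreated cells for no effect and uninfected cells for full effect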); conditions: SNB-19 ZIKV-induced caspase-3/7, luminescence, 6 h; series mostly up to 45.7 µM
Procedure, shortened: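 Caspase activation in ZIKV-infected SNB-19 cells (2 FFU/cell, 6 h) measured by Caspase-Glo 3/7 luminescence after 30 min RT; compound pre-incubated 1 h; normalised to uninfected and infected controls.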

[7] = qHTS assay for measurement of the activity of small molecule inhibitors on Zika virus induced Caspase-3 activity in human iPSC derived neural progenitor cells (hNPCs) (AID 1224857; active = well fitted inhibition curve with a large enough effect; also: % of control where 0% means no effect; nearly all actives have a fitted effect of over 65% in size); conditions: hNPCs ZIKV-induced caspase-3/7, Caspase-Glo luminescence, 6 h; series mostly up to 45.7 µM
Procedure, shortened: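 Zika virus (2 FFU/cell) infection of human iPSC-derived NPCs, 6 h, following 1 h compound preincubation. Read-out: Caspase-Glo 3/7 luminescence.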

[8] = Ebola virus entry assay, ratio channel
[9] = qHTS profiling of the MIPE4 collection as inhibitors of Plasmodium falciparum (DD2) proliferation (AID 743345); conditions: P. falciparum Dd2 in erythrocytes, SYBR Green DNA, 72 h; at 28.5 µM (top of the series) unless noted
Procedure, shortened: (§1)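 Erythrocytes infected with P. falciparum (0.3% parasitemia, 2.5% hematocrit) incubated with compounds 72 h at 37 C, 5% CO2. Lysis with saponin/Triton buffer containing SYBR Green I, overnight at room temperature in the dark; DNA fluorescence (485/535 nm) normalised to 0.29 uM artemisinin and DMSO.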

[10] = qHTS profiling of the MIPE4 collection as inhibitors of Plasmodium falciparum (DD2) proliferation (Rep 2) (AID 743346); conditions: P. falciparum Dd2 in erythrocytes, SYBR Green DNA, 72 h; at 28.5 µM (top of the series) unless noted
Procedure, shortened: as §1

[11] = qHTS profiling of the MIPE4 collection as inhibitors of Plasmodium falciparum (HB3) proliferation (AID 743347);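 also: plate controls were DMSO vehicle wells for no effect and artemisinin wells for full effect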; conditions: P. falciparum HB3 in erythrocytes, SYBR Green DNA, 72 h; at 28.5 µM (top of the series) unless noted
Procedure, shortened: as §1

[12] = High-throughput drug toxicity screening in the BPDCN cell line Cal-1 (AID 1224825); conditions: Cal-1 BPDCN cell viability, qHTS; at 45.8 µM (top of the series) unless noted;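 also: cells exposed to compounds for 48 h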
Procedure, shortened: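 500 Cal-1 cells/well, RPMI + glutamine + 10% FBS (phenol red-free); cpd added by pin tool; 48 h, 37C, 5% CO2; CTG 15 min RT, lumi read. Normalised: DMSO 100%, bortezomib 9.2 uM 0%.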
For efficacy in this document: 0% is about no effect.

CC(=O)Nc1ccccc1
inactive: efficacy [1] -20.9% | outcome [2] | outcome [3] | outcome [4] | outcome [5]

CC(=O)[C@H]1CC[C@H]2[C@@H]3C[C@H](C)C4=CC(=O)CC[C@]4(C)[C@H]3[C@@H](O)C[C@]12C
inactive: efficacy [1] -17.9% | outcome [2] | outcome [3] | outcome [4] | outcome [5]

O=C(OCCN1CCOCC1)c1cccnc1Nc1cccc(C(F)(F)F)c1
inactive: efficacy [1] -15.5% | outcome [2] | outcome [3] | outcome [4] | outcome [5]

O=C(OOC(=O)c1ccccc1)c1ccccc1
inactive: efficacy [1] -19.5% | outcome [2] | outcome [3] | outcome [4] | outcome [5]

O=C(O)c1[nH]n(-c2ccc(S(=O)(=O)O)cc2)c(=O)c1N=Nc1ccc(S(=O)(=O)O)cc1
inactive: efficacy [1] 23% | outcome [2] | outcome [3] | outcome [4] | outcome [5]

Oc1ccc(Cl)c2cccnc12
inactive: efficacy [1] -23.9% | outcome [2] | outcome [3] | outcome [4] | outcome [5]

CC[C@H](C)[C@H](N)C(=O)O
inactive: efficacy [1] -38.6% | outcome [2] | outcome [3] | outcome [4] | outcome [5]

CS(=O)(=O)c1ccc([C@@H](O)[C@@H](CO)NC(=O)C(Cl)Cl)cc1
inactive: efficacy [1] -14.2% | outcome [2] | outcome [3] | outcome [4] | outcome [5]

CC(C)(C)CC(C)(C)c1ccc(O)c(-n2nc3ccccc3n2)c1
inactive: efficacy [1] 9.19% | outcome [2] | outcome [3] | outcome [4] | outcome [5]

O=C(O)c1ccccc1OP(=O)(O)O
inactive: efficacy [1] 11.4% | outcome [2] | outcome [3] | outcome [4] | outcome [5]

COc1ccc(C(=O)NCc2ccc(OCCN(C)C)cc2)cc1OC
inactive: efficacy [1] -7.96% | outcome [2] | outcome [3] | outcome [4] | outcome [5]

CN1[C@@H]2CC(OC(=O)[C@H](CO)c3ccccc3)C[C@H]1[C@@H]1O[C@@H]12 (some centres not stated)
inactive: efficacy [1] -18.3% | outcome [2] | outcome [3] | outcome [4] | outcome [5]

Nc1ncnc2c1ncn2[C@@H]1O[C@H](COP(=O)(O)O)[C@@H](O)[C@H]1O
inactive: efficacy [1] 14.6% | outcome [2] | outcome [3] | outcome [4] | outcome [5]

CC(=O)OCC(=O)[C@@]1(O)[C@H](C)C[C@H]2[C@@H]3CCC4=CC(=O)C=C[C@]4(C)[C@@]3(F)[C@@H](O)C[C@@]21C
inactive: efficacy [1] 26.4% | outcome [2] | outcome [3] | outcome [4] | outcome [5]

CNC[C@H](O)[C@@H](O)[C@H](O)[C@H](O)CO
inactive: efficacy [1] -10.6% | outcome [2] | outcome [3] | outcome [4] | outcome [5]

O=C1c2ccccc2CCc2ccccc21
inactive: efficacy [1] 12.1% | outcome [2] | outcome [3] | outcome [4] | outcome [5]

Cc1cccc(C)c1NC(=O)CN1CCCCCC1
inactive: efficacy [1] -23% | outcome [2] | outcome [3] | outcome [4] | outcome [5]

O=C(O)c1c(O)c(-c2ccccc2)nc2ccccc12
inactive: efficacy [1] 18% | outcome [2] | outcome [3] | outcome [4] | outcome [5]

CCN1CCC[C@H]1CNC(=O)c1c(O)c(Cl)cc(Cl)c1OC
inactive: efficacy [1] -17.7% | outcome [2] | outcome [3] | outcome [4] | outcome [5]

O=C(Nc1ccc(Br)cc1)c1cc(Br)cc(Br)c1O
inactive: efficacy [1] -20.2% | outcome [2] | outcome [3] | outcome [4] | outcome [5]

O=C(c1ccco1)N1CCNCC1
inactive: efficacy [1] 12.6% | outcome [2] | outcome [3] | outcome [4] | outcome [5]

NS(=O)(=O)c1cc(C(=O)NN2C[C@H]3[C@H]4CCC(C4)[C@H]3C2)ccc1Cl
inactive: efficacy [1] -15.5% | outcome [2] | outcome [3] | outcome [4] | outcome [5]

CC(C)(C(=O)c1cccnc1)c1cccnc1
inactive: efficacy [1] 15.8% | outcome [2] | outcome [3] | outcome [4] | outcome [5]

CC(N=C(NC#N)Nc1ccncc1)C(C)(C)C (configuration not stated)
inactive: efficacy [1] -23.2% | outcome [2] | outcome [3] | outcome [4] | outcome [5]

Cc1cc(OI)c(C(C)C)cc1-c1cc(C(C)C)c(OI)cc1C
inactive: efficacy [1] 13.6% | outcome [2] | outcome [3] | outcome [4] | outcome [5]

CCCCCCNC(=O)n1cc(F)c(=O)[nH]c1=O
inactive: efficacy [1] -33.6% | outcome [2] | outcome [3] | outcome [4] | outcome [5]

CCCCCCCC(=O)OCC(COC(=O)CCCCCCC)OC(=O)CCCCCCC
inactive: efficacy [1] 8.07% | outcome [2] | outcome [3] | outcome [4] | outcome [5]

CCc1cccc(CC)c1NC(=O)CN(CC(=O)O)CC(=O)O
inactive: efficacy [1] 15.2% | outcome [2] | outcome [3] | outcome [4] | outcome [5]

O=C(O)Cc1ccc(OCCNC[C@H](O)c2ccccc2)cc1
inactive: efficacy [1] -33.3% | outcome [2] | outcome [3] | outcome [4] | outcome [5]

Cc1cccc(C)c1NC(=O)CN(CC(=O)O)CC(=O)O
inactive: efficacy [1] -22.8% | outcome [2] | outcome [3] | outcome [4] | outcome [5]

Cc1cc(=O)n(-c2ccccc2)n1C
inactive: efficacy [1] -22% | outcome [2] | outcome [3] | outcome [4] | outcome [5]

Cn1c(=O)c2c(ncn2CCO)n(C)c1=O
inactive: efficacy [1] -37.9% | outcome [2] | outcome [3] | outcome [4] | outcome [5]

CC(C)(Oc1ccc(C2CC2(Cl)Cl)cc1)C(=O)O (configuration not stated)
inactive: efficacy [1] 16.1% | outcome [2] | outcome [3] | outcome [4] | outcome [5]

O=C(O)CCCCC1CCSS1 (configuration not stated)
inactive: efficacy [1] -16.3% | outcome [2] | outcome [3] | outcome [4] | outcome [5]

Cc1oc(=O)oc1COC(=O)[C@@H]1N2C(=O)[C@@H](NC(=O)[C@H](N)c3ccccc3)[C@H]2SC1(C)C
inactive: efficacy [1] -26.8% | outcome [2] | outcome [3] | outcome [4] | outcome [5]

CC(=O)Oc1cccc(O)c1
inactive: efficacy [1] -10.5% | outcome [2] | outcome [3] | outcome [4] | outcome [5]

C[N+]1(CCF)[C@@H]2CC[C@H]1CC(OC(=O)C(O)(c1ccccc1)c1ccccc1)C2 (some centres not stated)
inactive: outcome [6]

C[C@]12CCC(=O)C=C1CC[C@@H]1[C@@H]2CC[C@@]2(C)[C@H]1CC[C@]2(C)O
inactive: outcome [6]

CCOc1ccccc1OCC1CNCCO1 (configuration not stated)
inactive: efficacy [1] 47.7% | outcome [2] | outcome [4] | outcome [5]

Cc1cc(C(C#N)c2ccc(Cl)cc2)c(Cl)cc1NC(=O)c1cc(I)cc(I)c1O (configuration not stated)
inactive: efficacy [1] -32.3% | outcome [2] | outcome [4] | outcome [5]

CCN(CCO)CCn1c(Cc2ccccc2)nc2c1c(=O)n(C)c(=O)n2C
inactive: efficacy [1] 27.5% | outcome [2] | outcome [3] | outcome [4] | outcome [5] | outcome [7] | outcome [6]

Clc1ccccc1N1CCNCC1
inactive: efficacy [1] -17.1% | outcome [2] | outcome [3] | outcome [4] | outcome [5] | outcome [7] | outcome [6]

CC(CN(C)C)C(C)(O)Cc1ccc(Cl)cc1 (configuration not stated)
active: AC50 [4] 28.2 µM
inactive: efficacy [1] 33.9% | outcome [8] | outcome [3]

COP(=S)(OC)Oc1cc(Cl)c(Cl)cc1Cl
inactive: efficacy [1] -14% | outcome [2] | outcome [3] | outcome [4] | outcome [5] | outcome [7] | outcome [6]

NC(=O)c1cccnc1
inactive: efficacy [1] -19.3% | outcome [8] | outcome [3] | outcome [4] | outcome [5]

CC(C)NCC(O)c1cc(O)cc(O)c1 (configuration not stated)
inactive: efficacy [1] 56.8% | outcome [2] | outcome [4] | outcome [5]

Cc1cc(CC(=O)O)c(C)n1-c1ccc(Cl)cc1
inactive: efficacy [1] 41.9% | outcome [2] | outcome [4] | outcome [5]

C[C@]12CC[C@H]3[C@@H](CCC4=CC(=O)CC[C@@H]43)[C@@H]1CC[C@@H]2OC(=O)CCc1ccco1
inactive: efficacy [1] -14.7% | outcome [2] | outcome [3] | outcome [4] | outcome [5] | outcome [7] | outcome [6]

COc1cc(CCN)cc(OC)c1OC
inactive: efficacy [1] 10.5% | outcome [2] | outcome [3] | outcome [4] | outcome [5] | outcome [7] | outcome [6]

COCCOC(=O)C1=C(C)NC(C)=C(C(=O)OC(C)C)C1c1cccc([N+](=O)[O-])c1 (configuration not stated)
inactive: efficacy [1] 27.1% | outcome [2] | outcome [4] | outcome [5]

COC(=O)N/N=C/c1c[n+]([O-])c2ccccc2[n+]1[O-]
inactive: efficacy [1] 35% | outcome [2] | outcome [4] | outcome [5]

Cc1cc2nc3c(=O)[nH]c(=O)nc-3n(C[C@H](O)[C@H](O)[C@H](O)CO)c2cc1C
inactive: efficacy [1] 67.6% | outcome [2] | outcome [4] | outcome [5]

O=C(C1CCCCC1)N1CC(=O)N2CCCc3ccccc3C2C1 (configuration not stated)
inactive: efficacy [1] 76.1% | outcome [2] | outcome [4] | outcome [5]

C[C@]12Cc3cn[nH]c3C[C@@H]1CC[C@@H]1[C@@H]2CC[C@@]2(C)[C@H]1CC[C@]2(C)O
inactive: efficacy [1] 8.25% | outcome [2] | outcome [3] | outcome [4] | outcome [5] | outcome [7] | outcome [6]

NS(=O)(=O)c1cc2c(cc1Cl)NC(C(Cl)Cl)NS2(=O)=O (configuration not stated)
inactive: efficacy [1] -21% | outcome [8] | outcome [3] | outcome [4] | outcome [5]

C[C@@H]1CC2=CC(=O)CC[C@@H]2[C@H]2CC[C@@]3(C)[C@@H](CC[C@]3(C)O)[C@@H]21
inactive: efficacy [1] 24.6% | outcome [2] | outcome [3] | outcome [4] | outcome [5] | outcome [7] | outcome [6]

Cc1cccc(C)c1OCC(=O)N[C@@H](Cc1ccccc1)[C@@H](O)C[C@H](Cc1ccccc1)NC(=O)[C@H](C(C)C)N1CCCNC1=O
active: AC50 [4] 39.8 µM
inactive: efficacy [1] 20.6% | outcome [8] | outcome [3]

CC(C)c1cccc(C(C)C)c1O
103%: growth, % of control [11]
85.1%: parasite growth, % of control (lower = inhibition) [10]
113%: viability (% of control) [12]
102%: parasite growth remaining, % of DMSO control (lower = more inhibition) [9]
inactive: efficacy [1] -18.5% | outcome [2] | outcome [3] | outcome [5] | outcome [7] | outcome [6]

CN1C(C(=O)Nc2ccccn2)=C(O)c2sccc2S1(=O)=O
inactive: efficacy [1] -30.7% | outcome [2] | outcome [4] | outcome [5]

C=CCC1(C(C)CC)C(=O)NC(=O)NC1=O (configuration not stated)
inactive: efficacy [1] 14.7% | outcome [2] | outcome [3] | outcome [4] | outcome [5] | outcome [7] | outcome [6]
